Measurements taken from PubChem BioAssay.
A number with no mark means an inactive call.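 The calls were made as follows: active = GFP response above 150% of the DMSO level; inconclusive = fewer than 70 events counted for a yeast strain; inactive = the rest.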

Assay: AGP1-GFP expression modulators, hit retest, confirmation, cell-based, flow cytometry, S. cerevisiae, cherry picks (AID 2273);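 also: median GFP channel fluorescence over the whole cell population gate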
Settings: S. cerevisiae AGP1-GFP strain, 3 h, at 10 µM

SMILES | GFP response, % of DMSO [%]
CC(=O)[C@@]1(O)CC[C@H]2[C@@H]3CCC4=CC(=O)CC[C@]4(C)[C@H]3CC[C@@]21C | 96.5
Nc1nc2c(ncn2COCCO)c(=O)[nH]1 | 102
C[C@]12CCC(=O)C=C1CC[C@@H]1[C@@H]2C(=O)C[C@@]2(C)[C@H]1CC[C@]2(O)C(=O)CO | 104
O=c1[nH]c(=O)n([C@H]2C[C@H](O)[C@@H](CO)O2)cc1F | 102
Cc1c(CC(C)C)nc(N)c(C#N)c1-c1ccccc1 | 98.7
O=S(=O)(c1ccc(Cl)cc1)c1snnc1-c1ccccc1 | 102
CCOc1cc(C(=S)N2CCCCC2)ccc1OS(=O)(=O)c1ccc(Cl)cc1 | 105
